Experimental data from PubChem BioAssay (NCI).
About 83,000 compounds went through this panel and 20% of them were active in at least one assay; those are over-represented in the sample as a whole.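 Plates (96-well) were seeded with cells, treated with compound at one concentration, and incubated for 48 hours before percent growth was determined.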 Activity calls are given as the source filed them. How the source made its calls: active means growth percent below 10; inactive means the rest.

Tests used:
Assay in all cases: NCI-60 one-dose screen, 48 h (100 = growth as untreated, 0 = no growth, -100 = all killed)
Conditions in all cases: 10 µM unless noted
T-47D breast = system: T-47D breast
BT-549 breast = system: BT-549 breast
MDA-MB-435 melanoma = system: MDA-MB-435 melanoma
SW-620 colon = system: SW-620 colon
HCT-116 colon = system: HCT-116 colon
KM12 colon = system: KM12 colon
HCC-2998 colon = system: HCC-2998 colon
MCF7 breast = system: MCF7 breast

Measured: growth

CN(C)c1ccc(/C=C2/C=C(c3ccccc3)OC2=O)cc1
inactive: T-47D breast 86.9% | BT-549 breast 98.6% | MDA-MB-435 melanoma 21.7% | SW-620 colon 95.2% | HCT-116 colon 100% | KM12 colon 63.5%

CCN(CC)CCN(CCN(CC)CC)c1ccccc1
inactive: T-47D breast 89.3% | BT-549 breast 54.3% | MDA-MB-435 melanoma 103% | SW-620 colon 95.8% | HCT-116 colon 74.6% | HCC-2998 colon 91.5% | KM12 colon 108%

COc1cc(C#Cc2ccc(=O)oc2C#Cc2ccccc2)cc(OC)c1OC
inactive: T-47D breast 27.6% | BT-549 breast 57.6% | MDA-MB-435 melanoma 96% | HCC-2998 colon 29.1% | KM12 colon 82.7%
active: SW-620 colon 8.07% | HCT-116 colon -32.2%

CCOC(=O)c1c(-c2ccccc2)n2c(=O)cc(C)c3c(O)c(O)cc1c32
inactive: T-47D breast 55% | BT-549 breast 89.8% | MDA-MB-435 melanoma 79.7% | SW-620 colon 55.4% | HCT-116 colon 24.5% | HCC-2998 colon 61.3% | KM12 colon 64.3%

CCCCc1oc2ccccc2c1C(=O)c1ccc(O)cc1
inactive: T-47D breast 75.3% | BT-549 breast 70.1% | MDA-MB-435 melanoma 52.2% | SW-620 colon 99.8% | HCT-116 colon 83.2% | HCC-2998 colon 460% | KM12 colon 76.4%

CC(C)CCC[C@@H](C)C1CCC2C3CCC4=C/C(=N/OCCN(C)C)CC[C@]4(C)C3CC[C@@]21C (some centres not stated)
inactive: T-47D breast 87.4% | BT-549 breast 90.5% | MDA-MB-435 melanoma 102% | SW-620 colon 91.1% | MCF7 breast 91.9% | HCT-116 colon 83.9% | KM12 colon 87.4%

CNC(=O)c1cc(Oc2ccc3nc(NC(=O)Nc4ccc(Cl)c(Cl)c4)sc3c2)ccn1
inactive: T-47D breast 21.3% | BT-549 breast 32.1% | MDA-MB-435 melanoma 22.6% | SW-620 colon 50.4% | MCF7 breast 32.2% | KM12 colon 56.8%
active: HCT-116 colon -13.3%

CCCCC(=O)Nc1ncc(Cc2ccccc2Cl)s1
active: MDA-MB-435 melanoma -31.8%
inactive: T-47D breast 34.1% | BT-549 breast 47.1% | SW-620 colon 24.5% | HCT-116 colon 21.2% | HCC-2998 colon 52.6% | KM12 colon 25.2%

NC(CSC(c1ccccc1)(c1ccccc1)c1ccc2c(c1)OCO2)C(=O)O (configuration not stated)
inactive: T-47D breast 30.2% | BT-549 breast 22.7% | SW-620 colon 12.9% | KM12 colon 13.1%
active: MDA-MB-435 melanoma -58% | HCT-116 colon 7.34% | HCC-2998 colon 9.26%

COc1ccc(-c2cc(C(=O)N3N=C(c4ccc(N)cc4)CC3c3ccccc3)c3ccccc3n2)cc1 (configuration not stated)
inactive: T-47D breast 38.2% | BT-549 breast 41.3% | SW-620 colon 23.4% | HCT-116 colon 17.8% | HCC-2998 colon 59.9% | KM12 colon 25.1%
active: MDA-MB-435 melanoma -20%

COc1cc(C2C3=C(COC3=O)N(CCO)c3cc4c(cc32)OCCO4)cc(OC)c1OC (configuration not stated)
active: BT-549 breast -4.33% | MDA-MB-435 melanoma -32.8% | HCT-116 colon 0.547% | HCC-2998 colon -0.511% | KM12 colon -28.6%
inactive: T-47D breast 67.2% | SW-620 colon 11.9%

O=C(Cn1nnc([N+](=O)[O-])n1)c1ccccc1
inactive: BT-549 breast 113% | MDA-MB-435 melanoma 85.4% | SW-620 colon 91.1% | MCF7 breast 80.9% | HCT-116 colon 60% | HCC-2998 colon 102% | KM12 colon 95.9%

Cn1ccnc1C(=O)/C=C/c1ccc(C(=O)Nc2ccc(F)cc2)cc1
inactive: MDA-MB-435 melanoma 18.3% | MCF7 breast 19%
active: BT-549 breast -14.9% | SW-620 colon 4.13% | HCT-116 colon -81.5% | HCC-2998 colon -0.654% | KM12 colon 3.4%

CCCn1c(=S)sc2c1nc(C)n1c(Nc3ccccc3)nnc21
inactive: BT-549 breast 76.2% | MDA-MB-435 melanoma 63.7% | SW-620 colon 104% | MCF7 breast 77% | HCT-116 colon 59.1% | HCC-2998 colon 78.3% | KM12 colon 96.5%
